Measurements reported in PubChem BioAssay (EPA / NIEHS).
The source made the active and inactive calls. The calls were made as follows: active = hit-call score of the fitted dose curve at least 0.9, where 1 is the maximum; inactive = score below 0.9.

What follows are molecules tested on Transforming Growth Factor (TGFB1), TGFB1 (gene 7040) (assay: LTEA_HepaRG_TGFB1: Life Technologies and Expression Analysis (LTEA) Assay for Transforming Growth Factor (TGFB1) Transporter using HepaRG (AID 2283533)). Details: mRNA level, 48 h; actives raise or lower the signal.
Description: LTEA_HepaRG is a cell based, multiplexed-readout assay that uses HepaRG, a human liver cell line, with measurements taken at 48 hours after chemical dosing on a 96-well plate.LTEA_HepaRG_TGFB1 is one of 102 assay component(s) measured in the LTEA HepaRG cell culture assay. It is a marker of Cell proliferation, survival, death.Data from the assay component LTEA_HepaRG_TGFB1 was analyzed into 1 endpoint. This assay endpoint, LTEA_HepaRG_TGFB1, was analyzed with bidirectional fitting relative to DMSO as the negative control and baseline of activity. Using a type of inducible reporter, measures of mRNA induction for gain or loss-of-signal activity can be used to understand regulation of transcription factor activity. To generalize the intended target to other relatable targets, this assay endpoint is annotated to the growth factor intended target family, where the subfamily is transforming growth factor beta.
A total of 1060 chemcials from the ToxCast library were tested in eight-point concentration-response experiments. Cell culture and cytotoxicity assays were conducted at Thermo Fisher Scientific's Custom Services facility (Madison, WI). A single lot of human HepaRG cells (Thermo Fisher Scientific, Frederick, MD) was used for the cell culture experiments. 96-well format collagen type I coated plates of human HepaRG cells were prepared using established methods. Briefly, cryopreserved HepaRG cells were thawed, plated at a density of approximately 100,000 cells/well in HepaRG Thaw, Plate, and General Purpose media (HPRG770, Thermo Fisher Scientific), and incubated for 48 hours. 0.5% DMSO was selected as vehicle control to balance the requisite need of DMSO in HepaRG cultures to maintain differentiation (for example, baseline metabolism, proportions of hepatocytes vs. cholangiocytes), while enabling further hepatic receptor pathway activation (for example, PXR and CAR) in response to chemical exposure. 48 hours after plating, the culture medium was replaced with HepaRG Serum-Free Incudtion Media. Cells were exposed to each test chemical in duplicate and maintained in CO2 incubators for another 48 hours. Chemical plates were thawed to room temperature and 200x concentrations of treatment groups were prepared. 8-point conentration-reponse curves were made with the highest exposure at 100 uM, followed by half-log dilutions, all in 0.5% DMSO. Each test plate contained variouse controls, induction positive controls (1mM phenobarbital), cytotoxicity positive controls ([…] aflatoxin B1), vehicle controls (0.5% DMSO), and total lysis controls (0.5% DMSO). Cell morphology images were taken using an Essen IncuCyte FLR automated microscope, with six 96-well plates imaged in about 24 minutes. Images were captured and exported and JPEG files. Spent culture media was transfered to black-well plates for the LDH assay, and remaining media was sorted at -80 C for later use. Cells were treated with RLT buffer and frozen until shipped for gene expression analysis. Total RNA was isolated from the cell suspension in 75 uL of Buffer RLT (Qiagen, Germantown, MD 20874) by Quintiles/Expression Analysis (Durham, NC) using a custom isolation procedure. Total RNA from each plate well was transferred to a preamplification plate. Fluidigm's 96.96 Dynamic ArrayTM (Fluidigm, Amsterdam, the Netherlands) technology was used for gene expression analyses by quantitative reverse transcription polymerase chain reaction (qRT-PCR, performed by Quintiles/Expression Analysis, Durham, NC)89. Standard TaqManTM Assays (Applied Biosystems/ThermoFisher Scientific, Foster City, CA) were used to assess the expression of 93 genes selected based on their selectivity and sensitivity to important hepatic receptors known to be modulated by environmental chemicals; importance in human hepatocyte functionality; and hepatotoxicity. […]

Row | SMILES | outcome | AC50
1 | Cc1cc(C)cc(C)c1 | inactive | 
2 | CN(C)C(=S)S | inactive | 
3 | N#Cc1cccnc1 | inactive | 
4 | O=C(O)C1(c2ccc3c(c2)OC[C@H](Cc2ccc(-c4ccccc4)cc2)[C@H]3O)CCCC1 |  | 77.5 µM (active)
5 | Clc1cccc(Cl)c1Cl | inactive | 
6 | COc1ccccc1N | inactive | 
7 | CC(C)(C)c1ccccc1O | inactive | 
8 | OCCN(CCO)CCO | inactive | 
9 | Oc1cc(Cl)c(Cl)cc1Cl | inactive | 
10 | Clc1cccc(Cl)c1 | inactive | 
11 | CC(C)O.CC(C)O.OCCN(CCO)CCO.OCCN(CCO)CCO.[Ti] | inactive | 
12 | CCCCCCCCCCCCc1cccc(S(=O)(=O)O)c1 |  | 45 µM (active)
13 | O=C(N[C@H]1CN2CCC1CC2)c1ccc2c(c1)OCCO2 | inactive | 
14 | Oc1c(Cl)cc(Cl)cc1Cl | inactive | 
